Where “and” joins values, the source holds several entries; their conditions need not be identical. Identical values can stand only once. This is part of a sample that, as a whole, favours compounds with a hit. Of some 83,000 tested, about 20% had one in any assay.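 48-hour exposure, single concentration, 96-well plates; percent growth endpoint where 0 means no net growth. Active: below 10.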 Values without a mark were called inactive. Calls of active or inactive are those of the source.
Legend:
Assay in all cases: NCI-60 one-dose screen, 48 h (100 = growth as untreated, 0 = no growth, -100 = all killed)
Conditions in all cases: 10 µM unless noted
SK-MEL-2 melanoma = test system: SK-MEL-2 melanoma
EKVX NSCLC = test system: EKVX NSCLC
SN12C renal = test system: SN12C renal
UO-31 renal = test system: UO-31 renal
TK-10 renal = test system: TK-10 renal
ACHN renal = test system: ACHN renal
CAKI-1 renal = test system: CAKI-1 renal
A498 renal = test system: A498 renal
CCRF-CEM leukemia = test system: CCRF-CEM leukemia
MOLT-4 leukemia = test system: MOLT-4 leukemia

SMILES	growth (SK-MEL-2 melanoma)	growth (EKVX NSCLC)	growth (SN12C renal)	growth (UO-31 renal)	growth (TK-10 renal)	growth (ACHN renal)	growth (CAKI-1 renal)	growth (A498 renal)	growth (CCRF-CEM leukemia)	growth (MOLT-4 leukemia)
CCOC(=O)N(O)c1ccc(/C=C/c2ccccc2)cc1	66.5% and 53.1%	91.8%	66.3% and 62.6%	56.2% and 57.4%	4.6% (active)	76.2% and 70.3%	51.7% and 81.4%	-67.4% (active) and -83.1% (active)	55.2% and 63%	59.4% and 60.9%
COc1cc(CNC(=O)CCCC/C=C/C(C)C)ccc1O	93.3% and 108%	103% and 97.3%	92.4% and 91.9%	57.7% and 59%	200% and 103%	99.7%	92.1% and 82.2%	112% and 113%	55.8% and 58.3%	84.2% and 73.4%
COc1cc(-c2nc(SCCC(C)C)nc(Nc3ccc(F)cc3)c2C#N)cc(OC)c1OC	101%	85%	64.6%	64.6%	41.4%	34.1%	49.6%	62.5%	91.4%	83.4%
CN(C)CCCn1c2nc(=O)[nH]c(=O)c-2nc2cc(Cl)c(Cl)cc21	112%	103%	70.5%	80.9%	80.5%	87.8%	79%	92.1%	45.6%	64.8%
COC1=CC(c2ccc[nH]2)=N/C1=C\c1[nH]c(C)c(C(=O)Oc2ccccc2)c1C	-68.6% (active)	-19.9% (active)	0.383% (active)	-87.2% (active)	-6.73% (active)	-90.3% (active)	-23.8% (active)	-46.7% (active)	18.6%	3.87% (active)
Cc1cc(N2CCN(CC(=O)Nc3ccc4c(ccn4Cc4ccccc4)c3)CC2)nc(N2CCCCCC2)n1	64%	57.5%	54.8%	-1.98% (active)	73.1%	57.5%	31.9%	5.69% (active)	46.2%	44.3%
Cc1ccc(NC(=O)c2sc3nc(C)c(C(=O)c4ccccc4)cc3c2N)cc1	93.8%	72.4%	95.8%	89.4%	99.5%	92.8%	76.1%	4.97% (active)	94.3%	104%
COc1cc(Cl)cc(-c2nn(C(=O)NS(=O)(=O)c3ccc(Cl)cc3)cc2-c2ccncc2)c1	95%	59.5%	92.5%	63%	85.8%	80.6%	91%	70.2%	88%	76.2%
O=C(/C=C/c1ccc(Cl)s1)c1ccc(Cl)s1	100% and 109%	98.3%	93.3% and 91%	82.8%	94.9% and 88.9%	93.9% and 101%	92.4%	97.8%	94.8% and 90.7%	95.1% and 88.9%
N#CC1=C(N)Oc2c(sc3c(Br)cccc23)C1c1ccccn1 (stereo not given)	2.4% (active)	53.4%	43.9%	46.7%	64.6%	47.3%	87.4%	37.9%	22.1%	28.9%
CCCCC#Cc1c(/C=C(\CCCC)SCC)n(C)c(=O)[nH]c1=O	67.1%	104%	101%	90.9%	104%	101%	102%	72%	95%	62.1%
Cc1ccc(-c2nc3nc(-c4ccc(Cl)cc4)nc(N4CCCNCC4)c3o2)cc1	103%	123%	-86% (active)	-78.7% (active)	29.7%	-98.9% (active)	-92.3% (active)	95.2%	-72.6% (active)	-71.2% (active)
C=C1CC[C@@H]2[C@](C)(COC(C)=O)[C@H](OC(C)=O)CC[C@@]2(C)[C@@H]1CC(Nc1ccc(S(=O)(=O)Nc2nccs2)cc1)C1=CCOC1=O (stereo not given in full)	28.4%	73.4%	15.6%	13.5%	55%	-46.6% (active)	55.9%	85%	-27.7% (active)	-4.45% (active)
CCN1CCN(C(=O)[C@]23CC[C@@H](C)[C@H](C)[C@@H]2C2=CC[C@@H]4[C@@]5(C)CCC(=O)C(C)(C)[C@@H]5CC[C@@]4(C)[C@]2(C)CC3)CC1	12.3%	28.4%	7.97% (active)	-9.67% (active)	18.7%	9.64% (active)	23.8%	-17.8% (active)	-8.01% (active)	-15.9% (active)
Cc1cccc(-c2nnc(SCC(=O)Nc3ncc(Cc4ccccc4)s3)n2N2C(=O)CSC2=S)c1	75.6%	73.4%	19.1%	72.3%	47.3%	43.8%	23.3%	64.8%	76.5%	87.5%
CC[C@H](C)[C@H](NC(=O)[C@@H](N)CCC(N)=O)C(=O)N[C@@H](Cc1ccc(O)cc1)C(=O)N[C@@H](CCCCN)C(=O)N[C@@H](CCCCN)C(=O)N[C@@H](Cc1ccc(O)cc1)C(=O)N[C@@H](CCCNC(=N)N)C(=O)N[C@H](C(=O)N[C@@H](Cc1c[nH]c2ccccc12)C(=O)N[C@@H](Cc1ccc(O)cc1)C(=O)N[C@@H](CCCNC(=N)N)C(=O)N[C@@H](CCCCN)C(=O)N[C@@H](C)C(=O)N[C@@H](Cc1c[nH]c2ccccc12)C(=O)N[C@@H](CCCCN)C(=O)N[C@H](C(=O)N[C@@H](CC(C)C)C(=O)NCC(=O)N[C@@H](CCCCN)C(=O)N[C@H](C(N)=O)C(C)C)C(C)C)[C@@H](C)O	43.3%	-34.5% (active)	12.4%	76%	8.22% (active)	65.6%	7.94% (active)	64.6%	5.19% (active)	52.9%
CC(=O)N1N=C(c2ccc(F)cc2)CC1c1sc(N(C)Cc2ccccc2)nc1Cl (stereo not given)	96.1%	87.4%	106%	74.6%	112%	102%	83.9%	104%	96.4%	99.7%
Cn1cc2c(=O)nc3c(-c4nc5ccccc5[nH]4)n[nH]n3c2n1	30.4%	95.6%	77.9%	90.8%	120%	98.1%	86.8%	58.7%	6.27% (active)	47.8%
CCCn1nc(C(=O)N2CCCCC2)c2c1CCC(N1CCC(c3ccncc3)CC1)C2 (stereo not given)	105%	100%	118%	92.7%	101%	105%	95.8%	109%	101%	108%
Cc1ccc(-c2nc3nc(-c4ccccc4)nc(N4CCCNCC4)c3o2)cc1	-2.85% (active)	39%	-87.9% (active)	-98.1% (active)	-60% (active)	-98.9% (active)	-9.04% (active)	98.4%	-75.8% (active)	-68.1% (active)
CCC(=O)Oc1cc(Cl)c(Cl)cc1Cl	103%	102%	97.9%	95.3%	98.5%	101%	99.2%	83.3%	105%	111%
COc1ccc2c(c1)oc1c(C)c3c(c(C)c12)C(=O)N(Nc1ccccc1)C3=O	99%	108%	97%	84%	114%	99.4%	91.5%	117%	111%	99.8%
COc1cc(Nc2nc3ccccc3cc2C(=O)Nc2ccc(F)c(F)c2)cc(OC)c1OC	48.2%	30%	12.5%	21.8%	47.8%	5.68% (active)	46.5%	-3.64% (active)	24.7%	14.2%
C=C(C)[C@@H]1CC[C@]2(C)[C@H](CC(=O)N[C@H]3[C@@H]4C[C@](C)(C(=O)OC)CC[C@]4(C)CC[C@]32C)[C@@]1(C)CCC#N	95.3%	93.2%	79.4%	75.7%	104%	88%	79.2%	101%	75.1%	42.7%

Reference: PubChem BioAssay (NCI)
